This is an account of results in PubChem BioAssay (NCATS).

Results filed as inconclusive are left out. Unmarked numbers belong to inactive results. Activity calls are given as the source filed them. Calls follow the shape of the dose curve; as a rule, active = well fitted curve in the direction sought with a large enough effect; inconclusive = small, poorly fitted or top-dose-only effect, or another doubt; inactive = no such curve, though single readings can be large; an effect the other way counts as inactive or inconclusive.

Assay [1] is described as follows: qHTS of pediatric cancer cell lines to identify multiple opportunities for drug repurposing: Primary screen for SK-N-SH cells (AID 1347098). Also: nearly all actives have a fitted effect of over 65% in size. Also: potency is read from the fitted curve at half-maximal effect.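 As to activity change, negative = cytotoxic: DMSO served as neutral control and bortezomib at 2.3 µM as positive control; % is scaled to controls: 0 for no effect and ±100 for the full control effect.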 Summed up: (§1)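 Cells (500-1,000/well) rested 5 h, then received compounds for 48 h; metabolically active cells were measured by CellTiter-Glo luminescence. Final concentrations spanned up to 46 µM (MIPE, 11-point) or 0.59 nM-46 µM (NPC, 8-point) in primary screens, 11-point in follow-ups.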

Assay [2] can be described thus: qHTS of pediatric cancer cell lines to identify multiple opportunities for drug repurposing: Primary screen for NB1643 cells (AID 1347099). Also: nearly all actives have a fitted effect of over 50% in size. Also: potency is read from the fitted curve at half-maximal effect.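 As to activity change, negative = cytotoxic: plate controls were DMSO neutral control for no effect and bortezomib positive control for full effect.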 Summed up: (§2)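 CRCs from 8- or 11-point titrations (lowest final 0.59 nM NPC, 0.78 nM MIPE). Cell viability: CellTiter-Glo after 48 h incubation, 15 min room-temperature development, luminescence imaging.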
Assay [3] can be described thus: qHTS of pediatric cancer cell lines to identify multiple opportunities for drug repurposing: Primary screen for LAN-5 cells (AID 1347100). Also: potency is read from the fitted curve at half-maximal effect.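 As to activity change, negative = cytotoxic: plate controls were DMSO neutral control for no effect and bortezomib positive control for full effect.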 Summed up:
(§3)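 Cells (500-1,000/well) in growth media were settled 5 h at 37 degrees C, then given compounds for 48 h. Viability was read as CellTiter-Glo luminescence. Primary runs used MIPE at 11 points (0.78 nM-46 µM) and NPC at 8 points (0.59 nM-46 µM); follow-ups used 11 points.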
(Quantitative high-throughput screening tests each substance at several concentrations.)

A short description of assay [4]: qHTS of pediatric cancer cell lines to identify multiple opportunities for drug repurposing: Primary screen for BT-12 cells (AID 1347101). Also: nearly all actives have a fitted effect of over 25% in size. Also: potency is read from the fitted curve at half-maximal effect.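 As to activity change, negative = cytotoxic: plate controls were DMSO for no effect and bortezomib positive control for full effect.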 The method, boiled down:
as §1

The nature of assay [5]: qHTS of pediatric cancer cell lines to identify multiple opportunities for drug repurposing: Primary screen for Rh18 cells (AID 1347102). Also: nearly all actives have a fitted effect of over 65% in size. Also: potency is read from the fitted curve at half-maximal effect. As to activity change, negative = cytotoxic: % is scaled to controls: 0 for no effect and ±100 for the full control effect. Summed up:
as §3

Assay [6] is described as follows: qHTS of pediatric cancer cell lines to identify multiple opportunities for drug repurposing: Primary screen for OHS-50 cells (AID 1347103). Also: nearly all actives have a fitted effect of over 40% in size. Also: potency is read from the fitted curve at half-maximal effect.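 As to activity change, negative = cytotoxic: plate controls were DMSO neutral control for no effect and bortezomib positive control for full effect.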 Summed up:
as §1

Assay [7] is described as follows: qHTS of pediatric cancer cell lines to identify multiple opportunities for drug repurposing: Primary screen for RD cells (AID 1347104). Also: nearly all actives have a fitted effect of over 55% in size. Also: potency is read from the fitted curve at half-maximal effect.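 As to activity change, negative = cytotoxic: plate controls were DMSO for no effect and bortezomib for full effect.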 The method, boiled down: as §2
Assay [8] can be described thus: qHTS of pediatric cancer cell lines to identify multiple opportunities for drug repurposing: Primary screen for MG 63 (6-TG R) cells (AID 1347105). Also: nearly all actives have a fitted effect of over 50% in size. Also: potency is read from the fitted curve at half-maximal effect. As to activity change, negative = cytotoxic: % is scaled to controls: 0 for no effect and ±100 for the full control effect. The method, boiled down:
as §2

The nature of assay [9]: qHTS of pediatric cancer cell lines to identify multiple opportunities for drug repurposing: Primary screen for control Hh wild type fibroblast cells (AID 1347106).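 Also: series mostly up to about 46 µM; % is scaled to controls: 0 for no effect and ±100 for the full control effect; a drop in luminescence marks cytotoxicity and a rise apparent proliferation; nearly all actives have a fitted effect of over 55% in size.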 The method, boiled down:
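Viability after 48 h compound treatment at 37C, 500-1,000 cells/well, read as ATP luminescence with CellTiter-Glo. Primary screens used 11-point (MIPE, 0.78 nM-46 µM) or 8-point (NPC, 0.59 nM-46 µM) final concentrations; follow-up screens used 11-point dilutions.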

Assay [10] in a line: qHTS of pediatric cancer cell lines to identify multiple opportunities for drug repurposing: Primary screen for Saos-2 cells (AID 1347097). Also: nearly all actives have a fitted effect of over 40% in size. Also: potency is read from the fitted curve at half-maximal effect. As to activity change, negative = cytotoxic: % is scaled to controls: 0 for no effect and ±100 for the full control effect. Summed up: as §2

Take `Nc1ncnc2c1ncn2[C@@H]1O[C@H](CO)[C@@H](O)[C@@H]1O`: the Potency is 15.2 µM (active) in assay [1]; 0.833 µM (active) in [2]; 1.48 µM (active) in [3]; 6.11 µM (active) in assay [4]; 1.87 µM (active) in assay [5]; 3.85 µM (active) in assay [6]. For the same compound, the Potency is 1.66 µM (active) in assay [7] and 3.72 µM (active) in assay [8]. The Potency result in assay [9] was “inactive”.
As to `COc1nccc(-c2c(-c3ccc(F)cc3)ncn2C2CCC(O)CC2)n1` (configuration not stated), the Potency result in assay [1], in assay [2], in assay [3], in [4], in assay [5] and in assay [6] was “inactive” in each case. The Potency result in [7], in assay [8] and in assay [9] was “inactive” each time.
For the compound `COc1ccc(CCC(=O)Nc2nc3ccc(Cl)cc3s2)cc1OC`, the Potency in assay [1] was 9.61 µM (active); in assay [2], 5.26 µM (active). The Potency entry in assay [3], in assay [4], in assay [5], in assay [7], in [8] and in assay [9] was “inactive” each time.
As to `CCC(C)SSc1ncc[nH]1` (configuration not stated), the Potency in [10] is 18.7 µM (active); in assay [3], 14.8 µM (active); in assay [6] it was 15.3 µM (active); in [7], 26.4 µM (active); in assay [8], 23.5 µM (active). Further, the Potency entry in [9] was “inactive”.
As for `Cc1ccc2c(c1)C(=O)[C@]1(O)CCN(c3ccccc3)C1=N2`, the Potency entry in [10] and in assay [9] was “inactive” each time.
With `CN(C)c1ccc(-c2nc3ncc(Cl)c(N4CCN(CC(=O)Nc5nccs5)CC4)c3[nH]2)cc1`, the Potency in assay [10] is 14.8 µM (active); in assay [3], 0.833 µM (active). The Potency entry in assay [4], in assay [8] and in assay [9] was “inactive” in each case.
For the compound `CC1=C[C@@H]2[C@@H]([C@@H](O)C[C@@]3(C)[C@H]2C[C@@H](C)[C@]3(O)C(=O)CO)[C@@]2(C)Cc3cnn(-c4ccccc4)c3C=C12`, the Potency is 29.6 µM (active) in assay [10] and 23.5 µM (active) in [3]. Further, the Potency entry in assay [5] and in [9] was “inactive” throughout.
In the case of `O=C(O)C1=CO[C@@H](O[C@@H]2O[C@H](CO)[C@H](O)[C@H](O)[C@H]2O)[C@@H]2C(CO)=CC[C@H]12`, the Potency in [1] is 21.5 µM (active). The Potency entry in [2], in [3], in [4], in assay [5], in assay [6] and in assay [8] was “inactive” throughout. Moreover, in assay [9], the Potency result was “inactive”.
As to `O=C(Nc1cccc(Cl)c1)Nc1ncc(CCNc2ncnc3ccsc23)s1`, the Potency in [10] was 2.96 µM (active); in assay [3], 0.132 µM (active); in assay [6], 7.69 µM (active). In addition, in [9], the Potency result is “inactive”.
Regarding `O=C(O)C1=NC(C(=O)O)CC(C=CN2c3cc(O)c(OC4OC(CO)C(O)C(O)C4O)cc3CC2C(=O)O)=C1` (configuration not stated), the Potency entry in [1], in assay [2], in [3], in assay [4], in assay [5] and in assay [6] was “inactive” each time. In addition, the Potency entry in [7] and in assay [8] was “inactive” throughout.
For `COc1c(C)c2c(c(O)c1CC=C(C)CCC(=O)OCCN1CCOCC1)C(=O)OC2`, the Potency result in [10] and in assay [5] was “inactive” throughout. For the same compound, the Potency in assay [4] is 1.93 µM (active).
Regarding `CN1CCN2c3ncccc3Cc3ccccc3C2C1` (configuration not stated), the Potency entry in [1], in assay [2], in assay [3], in assay [4], in assay [5] and in assay [6] was “inactive” in each case. For the same compound, the Potency entry in [7], in assay [8] and in assay [9] was “inactive” throughout.
Turning to `Nc1ncnc2c1c(-c1cccc(OCc3ccccc3)c1)cn2C1CC(CN2CCC2)C1` (configuration not stated), the Potency is 3.32 µM (active) in assay [10], 4.69 µM (active) in [3] and 7.43 µM (active) in assay [7]. The Potency entry in assay [4] and in assay [9] was “inactive” throughout.
Consider `COc1c(C)c2c(c(O)c1CC=C(C)CCC(=O)O)C(=O)OC2`, for which the Potency entry in [10], in assay [5] and in assay [9] was “inactive” in each case. In addition, the Potency in [3] was 3.32 µM (active).
Turning to `OC[C@H]1O[C@@H](O[C@H]2[C@@H](O)[C@@](O)(CO)O[C@@H]2CO)[C@H](O)[C@@H](O)[C@@H]1O`, the Potency entry in assay [1], in [2], in assay [3], in assay [4], in [5] and in assay [7] was “inactive” throughout. Further, the Potency result in [8] and in [9] was “inactive” throughout.
With `CCNC(=O)CCCC=CC[C@@H]1[C@H](C=CC(O)CCc2ccccc2)[C@@H](O)C[C@@H]1O` (some centres not stated), the Potency entry in assay [10], in [5], in [7], in assay [8] and in assay [9] was “inactive” in each case.
As to `CO[C@H]1C=CO[C@@]2(C)Oc3c(C)c(O)c4c(O)c(c(C=NN5CCN(C)CC5)c(O)c4c3C2=O)NC(=O)C(C)=CC=C[C@H](C)[C@H](O)[C@@H](C)[C@@H](O)[C@@H](C)[C@H](OC(C)=O)[C@H]1C`, the activity change, negative = cytotoxic was -10.6% [at 11.4 µM] in [1]; 22.3% [at 9.22 µM] in assay [2]; -8.14% [at 9.22 µM] in assay [3]; 2.32% [at 11.5 µM] in assay [4]; -3.68% [at 9.22 µM] in [5]; -1.83% [at 11.5 µM] in assay [6]. Besides, the activity change, negative = cytotoxic in [8] is -12.4% [at 9.22 µM]; in [9], -5.37% [at 9.22 µM].
With `CCNC(=O)c1noc(-c2cc(C(C)C)c(O)cc2O)c1-c1ccc(CN2CCOCC2)cc1`, the Potency is 0.152 µM (active) in assay [1]; 0.105 µM (active) in assay [2]; 0.105 µM (active) in [3]; 0.0935 µM (active) in assay [5]; 0.153 µM (active) in assay [6]; 0.235 µM (active) in assay [7].
For `Cc1ccc2c(=O)c3cccc(CC(=O)O)c3oc2c1C`, the Potency in assay [1] was 24.1 µM (active); in [2], 14.8 µM (active); in [7] it was 29.6 µM (active); in assay [8], 23.5 µM (active). Moreover, the Potency result in assay [4], in assay [5], in assay [6] and in assay [9] was “inactive” in each case.
As to `Cc1cccc2c1CC[C@H](CN1CCC(c3c(Cl)cccc3Cl)CC1)C[C@@H]2O`, the Potency entry in assay [1], in assay [2], in assay [8] and in assay [9] was “inactive” in each case. The Potency in [3] was 18.7 µM (active); in assay [6] it was 5.44 µM (active); in [7], 33.2 µM (active).
As for `CC(=O)Nc1cccc(-n2c(=O)n(C3CC3)c(=O)c3c(Nc4ccc(I)cc4F)n(C)c(=O)c(C)c32)c1`, the Potency in assay [1] is 3.41 µM (active); in assay [2] it was 18.7 µM (active); in assay [3], 18.7 µM (active); in assay [7] it was 0.0372 µM (active). In addition, the Potency entry in [8] and in [9] was “inactive” in each case.
